FAS-TE inh: inhibitors of human fatty acid synthase thioesterase domain; AID 602261; recombinant FAS-TE, OMFH fluorogenic substrate, fluorescence endpoint; P49327; inhibition, % at 15 µM; hit rate 0.67% among 360,000;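 active = compounds whose normalised, plate-corrected inhibition of enzyme fluorescence in the single-dose primary screen is 50% or more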
ADAM17 inh: inhibits human ADAM17; P78536; hit rate 0.83% among 370,000; recombinant ADAM17, EDANS/DABCYL FRET peptide cleavage; inhibition, % at 6.95 µM;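 active = inhibition above the mean of compounds lying between control limits plus 3 SD, set per campaign, cut at about 8.5% in these data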
aDG glyco up: increases alpha dystroglycan glycosylation | AID 624168 | Pro5-aDG cells, alpha-DG glycosylation AlphaScreen (IIH6); 0% Pro5, 100% B10-LARGE cell signal | activation, % at 10 µM | hit rate 0.22% among 360,000;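 active = activation of at least 8% versus controls, or a plate z-score of at least 8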;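 note: Pro5 are CHO cells carrying HIG-tagged alpha-DG that lacks glycosylation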
NR3A LBD binder: NR3A (human) ligand-binding domain modulation; NR3A LBD differential scanning fluorimetry, Tm shift; 0% = protein alone, 100% = glycine-bound protein; Tm shift relative to glycine control, % at 25 µM; hit rate 2.5% among 340,000;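 active = melting temperature shift of at least 10% of the positive control shift, at one fixed dose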
ADAM10 inh: inhibits human ADAM10. O14672. inhibition, % at 7 µM. recombinant ADAM10, EDANS/DABCYL FRET peptide cleavage, 3 h. hit rate 0.62% among 370,000. AID 720582;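 active = inhibition above a per-campaign cutoff equal to the mean of compounds falling between control-based bounds plus 3 SD, cut at about 20% in these data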
Target sequence (O14672 214-748 limits assumed): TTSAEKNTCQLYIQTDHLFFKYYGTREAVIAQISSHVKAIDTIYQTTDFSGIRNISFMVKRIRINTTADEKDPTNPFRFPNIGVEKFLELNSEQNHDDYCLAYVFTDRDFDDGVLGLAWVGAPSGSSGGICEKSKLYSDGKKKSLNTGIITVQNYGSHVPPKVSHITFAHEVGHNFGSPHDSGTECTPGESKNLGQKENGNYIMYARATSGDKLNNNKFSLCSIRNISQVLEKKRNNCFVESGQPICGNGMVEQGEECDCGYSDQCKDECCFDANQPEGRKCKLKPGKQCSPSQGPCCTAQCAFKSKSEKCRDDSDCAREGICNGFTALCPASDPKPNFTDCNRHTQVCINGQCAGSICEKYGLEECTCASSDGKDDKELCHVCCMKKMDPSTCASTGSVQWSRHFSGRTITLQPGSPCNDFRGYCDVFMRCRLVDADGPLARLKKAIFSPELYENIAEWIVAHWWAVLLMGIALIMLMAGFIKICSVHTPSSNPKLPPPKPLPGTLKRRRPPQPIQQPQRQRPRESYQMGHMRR
ADAM10 ctr: counter-screen for ADAM17 exosite inhibitors: inhibitors of human ADAM10 | shares compounds with ADAM17 inh | recombinant ADAM10, EDANS/DABCYL FRET peptide cleavage, 3 h | inhibition, % at 6.95 µM | hit rate 47% among 2,900 | AID 743256;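 active = mean inhibition over the triplicate runs exceeds the activity threshold set in the earlier primary screen, cut at about 20% in these data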
ADAM17 confirm: confirmation of inhibitors of human ADAM17 | shares compounds with ADAM17 inh | recombinant ADAM17, EDANS/DABCYL QFRET peptide cleavage | inhibition, % at 6.95 µM | hit rate 65% among 2,900 | AID 743257;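 active = mean inhibition across replicates above the hit cutoff set in the primary screen, cut at about 8.5% in these data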
Large screens that a line does not name were inactive (follow-up assays come after a bar, where shown). This is a sample that favours compounds with a hit; in the whole collection about 4% have one here.

Cc1cccc(Nc2nnc(SCC(=O)Nc3ccc(C(=O)O)cc3)s2)c1	none
COc1ccc(C(=O)N2CCCC(c3cc(C(=O)NCc4ccc(F)cc4)no3)C2)cc1 (stereo not given)	ADAM17 inh 8.8 (no result: NR3A LBD binder) | ADAM10 ctr inactive | ADAM17 confirm inactive
COc1ccc(CCNC(=O)C(NC(=O)OCc2ccccc2)C(C)C)cc1OC (stereo not given)	none
O=C(COC(=O)c1ccc2ncsc2c1)Nc1ccc(OC(F)(F)F)cc1	none
CCOC(=O)N1CCN(S(=O)(=O)c2ccc(C(=O)NNc3nc4c(C)cc(C)cc4s3)cc2)CC1	ADAM17 inh 9.7 | ADAM10 ctr 29 | ADAM17 confirm 23
O=S(=O)(Cc1ccc(Cl)cc1)C1CCCCC1O (stereo not given)	ADAM17 inh 11 | ADAM10 ctr inactive | ADAM17 confirm inactive
O=C(O)CCC(=O)c1c[nH]c2ccccc12	ADAM17 inh 8.9 | ADAM10 ctr inactive | ADAM17 confirm 20
CC1(C(=O)NS(=O)(=O)c2cccc(Cl)c2)CCN1C(=O)Cc1ccc(-c2ccccc2)cc1 (stereo not given)	ADAM17 inh 9.0 (no result: NR3A LBD binder) | ADAM10 ctr inactive | ADAM17 confirm inactive
Cc1ccc(S(=O)(=O)C(CNC(=O)C(C)C)c2cccs2)cc1 (stereo not given)	none
CCOC(=O)N1CCN(c2c(-c3ccc(C)c(C)c3)c(=O)c2=O)CC1	none
CSCCC(NS(=O)(=O)c1ccc(Cl)cc1)C(=O)OCC(=O)c1c(C)[nH]c2ccccc12 (stereo not given)	ADAM17 inh 9.7, NR3A LBD binder 17 | ADAM10 ctr 29 | ADAM17 confirm 17
O=C(CN(C(=O)c1ccco1)c1cccc(F)c1)NCc1ccc(F)cc1	none
CC/C(O)=C1\C(=O)CC(c2ccccc2)CC1=NC(C)C (stereo not given)	none
COc1ccc(CNS(=O)(=O)c2ccc(S(=O)(=O)N3CCCCC3)cc2)cc1	none
CCCC(=O)Nc1nc(-c2ccc3c(c2)CCN3S(C)(=O)=O)cs1	none
CC(C)Sc1nnc([C@@H]2CCCN2C(=O)OC(C)(C)C)o1	none
Cn1nc(C(F)(F)F)c2cc(C(=O)Nc3ccc(F)cc3)sc21	none
CCNC(=O)/C(=C\C=C\c1ccccc1)NC(=O)c1ccc(Br)o1	none
COc1ccc(CCNC(=O)c2nnn(CC(=O)Nc3c(C)cc(C)cc3C)c2N)cc1OC	none
CC1CC(C)CN(C(=O)COC(=O)COc2ccccc2C#N)C1 (stereo not given)	ADAM17 inh 9.7 | ADAM10 ctr 22 | ADAM17 confirm 11
CCN(CC(=O)Nc1c(F)cccc1F)C(=O)c1ccc(S(=O)(=O)N2CCC(C)CC2)cc1	ADAM17 inh 10 | ADAM10 ctr inactive | ADAM17 confirm inactive
O=C(CN1CCN(c2cccc(C(F)(F)F)c2)CC1)Nc1cccc(C(F)(F)F)c1	ADAM17 inh 8.8 | ADAM10 ctr 24 | ADAM17 confirm 12
Cc1ccc(S(=O)(=O)N2C3CCCCC3O[C@H]2CC(=O)c2ccc(F)cc2)cc1 (stereo not given in full)	ADAM17 inh 9.6 (no result: FAS-TE inh, NR3A LBD binder) | ADAM10 ctr inactive | ADAM17 confirm inactive
O=[N+]([O-])c1ccc(N/N=C/c2c[nH]c3ccccc23)cc1	ADAM17 inh 9.6, NR3A LBD binder 30 | ADAM10 ctr inactive | ADAM17 confirm inactive
O=C(CCCOc1ccccc1)Nc1ccc(S(=O)(=O)N2CCOCC2)cc1	none
COC(=O)c1cc(S(=O)(=O)NCC2CCN(Cc3ccc(C)cc3)CC2)c[nH]1	none
Cc1ccc(NC(=O)c2ccc(Nc3c([N+](=O)[O-])cc([N+](=O)[O-])cc3[N+](=O)[O-])cc2)cc1	ADAM17 inh 10 | ADAM10 ctr 23 | ADAM17 confirm 12
COC(=O)C1=C(C)N=C2SCCC(=O)N2C1c1ccc(OC(=O)c2ccco2)cc1 (stereo not given)	ADAM17 inh 17 | ADAM10 ctr inactive | ADAM17 confirm inactive
O=C1NC[C@@H](Cc2ccc(O)cc2)N(CCc2cc(C(F)(F)F)cc(C(F)(F)F)c2)C1=O	none (no result: NR3A LBD binder)
COc1cccc(-c2cccc(-c3nc(C(=O)NCc4ccc5c(c4)OCO5)cc4c3[C@H](CCO)N(S(=O)C(C)(C)C)C4)c2)c1 (stereo not given in full)	ADAM17 inh 19 (no result: NR3A LBD binder) | ADAM10 ctr inactive | ADAM17 confirm 10
CCOc1ccc(Nc2nc(N)nc(CSC(=S)N3CCOCC3)n2)cc1	none
Cc1ccc(/C(CSc2nccn2-c2ncc(C(F)(F)F)cc2Cl)=N\O)cc1	ADAM17 inh 15 | ADAM10 ctr inactive | ADAM17 confirm 9.1
Cn1cc(C2(c3c[nH]c4ccccc34)CCN(C(=O)OC(C)(C)C)CC2)c2ccccc21	ADAM17 inh 11 (no result: FAS-TE inh, aDG glyco up, NR3A LBD binder) | ADAM10 ctr inactive | ADAM17 confirm inactive
COc1ccc(-c2cn[nH]c2-c2ccc(OCc3ccc([N+](=O)[O-])cc3)cc2O)cc1OC	ADAM17 inh 9.8, NR3A LBD binder 15 | ADAM10 ctr 25 | ADAM17 confirm 14
CCc1ccc(/C=C2/Sc3ccccc3N(CC(=O)NCC3CCCO3)C2=O)cc1 (stereo not given)	ADAM17 inh 8.8 | ADAM10 ctr inactive | ADAM17 confirm inactive
O=C(Nc1ccc(-c2cc3ccccc3oc2=O)c(Cl)c1)c1cccnc1	none
O=C(CCl)c1ccc2[nH]c(=O)oc2c1	none
CC(NC(=O)C12CC3CC(CC(C3)C1)C2)c1ccc(F)cc1 (stereo not given)	none
CN(C)S(=O)(=O)c1ccc(/C(O)=C2/C(=O)C(=O)N(Cc3cccnc3)C2c2ccco2)cc1 (stereo not given)	ADAM17 inh 12 | ADAM10 ctr inactive | ADAM17 confirm inactive
COc1ccc(OC)c(NC(=O)CSc2nc(O)cc(=O)n2CC(C)C)c1	ADAM17 inh 9.3 | ADAM10 ctr inactive | ADAM17 confirm inactive
CCCCCc1ccc(-c2cn(CCCOCc3ccccc3)nn2)cc1	none
CCCCCCCCN1C(=O)[C@@H](CC(=O)NCc2cccc3ccccc23)C[C@@]2(C(=O)OC)C1=C[C@H](C(C)C)O[C@@H]2C1CC1	none (no result: FAS-TE inh, aDG glyco up, NR3A LBD binder)
O=C(CSc1ncn[nH]1)Nc1ccc2c(c1)CCC2	ADAM17 inh 8.8 | ADAM10 ctr inactive | ADAM17 confirm inactive
NC(=O)CC(NC(=O)c1ccccc1)c1ccc(N2CCC(Br)CC2)c([N+](=O)[O-])c1 (stereo not given)	none
O=C(CC1SC(=O)N(c2ccccc2)C1=O)Nc1ccccc1 (stereo not given)	ADAM17 inh 9.3 | ADAM10 ctr inactive | ADAM17 confirm 16
CC(=O)NNC(=O)CC(=O)Nc1nc(C23CC4CC(CC(C4)C2)C3)cs1	ADAM17 inh 8.9 | ADAM10 ctr inactive | ADAM17 confirm inactive
COc1cc(C2C(C(=O)c3ccco3)=C(O)C(=O)N2CC2CCCO2)ccc1O (stereo not given)	none
O=C(CCn1nc(-c2ccccc2)c2ccccc2c1=O)N1CCN(c2ccccc2)CC1	ADAM17 inh 10 | ADAM10 ctr inactive | ADAM17 confirm inactive

High-throughput results: PubChem, several laboratories
